Hits are enriched below; roughly 3.1% of the tested compounds scored in any of these assays.
Mcl1-Noxa inh: Mcl-1/Noxa interaction inhibition; TR-FRET Mcl-1/Noxa peptide binding, 2 h; inhibition, % at 21.7 µM; 1.5% of 220,000 active; AID 1022;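 active = compounds that cut the protein-peptide binding signal by more than 50% relative to plate controls in a single-dose test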;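 note: His-tagged Mcl-1 with rhodamine Noxa BH3 peptide and terbium anti-His antibody; 0% = Mcl-1 plus Noxa peptide wells and 100% = peptide-only wells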
Mcl1 Bid PPI: Mcl-1/Bid interaction inhibition | inhibition, % at 21.7 µM | TR-FRET Mcl-1/Bid-Dy647 peptide binding, 1536-well | 0.97% of 220,000 active | Q07820 | AID 1021;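 active = compounds that cut the binding signal by more than half at the single screening dose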;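 note: His-tagged Mcl-1 with europium anti-His antibody binding Bid BH3 peptide; 0% = Mcl-1 plus peptide wells and 100% = peptide-only wells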
14-3-3 Bad inh: disrupts binding of bovine 14-3-3 zeta to phospho-Bad peptide. P63103. TR-FRET 14-3-3zeta/Dy647-pBad peptide displacement, 1 h. inhibition, % at 21.7 µM. 0.71% of 220,000 active. AID 781;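 active = inhibition above about 70%, limit read from the data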;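 note: 0% = full 14-3-3 plus peptide FRET controls and 100% = background without 14-3-3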
NCF1 inh: blocks human p47phox regulatory protein of NADPH oxidases. P14598. inhibition, % at 24.7 µM. 0.53% of 220,000 active. p47phox/p22phox peptide binding, fluorescence polarization, 2 h;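 active = inhibition above about 30%, limit read from the data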;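 note: 0% = p47phox with labelled peptide and 100% = labelled peptide alone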
Target sequence (P14598 whole entry, looked up): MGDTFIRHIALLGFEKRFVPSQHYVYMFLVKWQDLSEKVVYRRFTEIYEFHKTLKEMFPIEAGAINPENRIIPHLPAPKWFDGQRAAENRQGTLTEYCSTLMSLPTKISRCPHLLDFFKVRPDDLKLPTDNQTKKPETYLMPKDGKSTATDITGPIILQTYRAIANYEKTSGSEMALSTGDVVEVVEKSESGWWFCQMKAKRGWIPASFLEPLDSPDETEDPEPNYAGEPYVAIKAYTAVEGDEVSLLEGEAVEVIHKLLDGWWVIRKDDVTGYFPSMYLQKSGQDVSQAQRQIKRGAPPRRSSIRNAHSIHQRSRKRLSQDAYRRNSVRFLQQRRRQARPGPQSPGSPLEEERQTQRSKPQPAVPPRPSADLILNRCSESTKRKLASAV
Mcl-1 Bim block: human Bim-Mcl-1 interaction inhibition. Bead-based flow cytometry, Bim peptide-Mcl-1 binding. inhibition, % at 10 µM. AID 1009. 0.1% of 190,000 active; in the data active = inhibition above about 40%;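 note: 0% = no compound tracer wells and 100% = peptide blocker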
* marks the source's active call; other numbers are inactive results; · = no result given; + = active, no number; [ ] = dose if it differs, or a comment.

SMILES	Mcl1-Noxa inh	Mcl1 Bid PPI	14-3-3 Bad inh	NCF1 inh	Mcl-1 Bim block
O=C(Nc1cccc(-c2cc3ccccc3oc2=O)c1)c1ccc(Br)o1	0	-5	1	-47	-5
COc1ccc2nc(Nc3sc4c(c3C(N)=O)CCCC4)sc2c1	100*	-9	-7	-24	-3
CCOC(=O)NC(=O)CSc1nc(-c2ccc(C)c(C)c2)cn1-c1ccccc1	22	-39	-17	-41	-1
N#Cc1c(-c2ccco2)cc(-c2ccccc2)[nH]c1=O	47	-27	19	-23	·
Oc1[nH]c2ccccc2c1C1=NCCCC1	16	-17	0	-3	0
C=CCn1c(SCC(=O)Nc2ccc(NC(=O)c3ccco3)c(OC)c2)nnc1-c1ccncc1	29	-14	-9	94*	0
CCOC(=O)N1CCC(N2Cc3cccc(C(=O)Nc4cccc(F)c4)c3C2=O)CC1	15	-30	-10	-12	2
CC(NC(=S)Nc1ccc(Cl)cc1)C(c1ccccc1)N1CCOCC1 (stereo not drawn)	17	-13	71*	-2	-2
O=C(Nc1cc([N+](=O)[O-])ccc1N1CCCC1)c1ccccc1	11	-17	-4	-2	-1
Cc1cc(C)cc(NC(=O)NCC(O)COc2ccc([N+](=O)[O-])cc2)c1 (stereo not drawn)	9	8	4	-10	·
C/C=C(/C)C(=O)Nc1cccc(C2=NOC3(C2)C[C@H](C(N)=O)N(C(=O)Cc2ccc([N+](=O)[O-])cc2)C3)c1 (stereo partly drawn)	5	-25	1	-18	·
COC(=O)CCN(C(=O)c1cccc(OC(C)=O)c1)c1ccccn1	0	52*	-14	-39	-4
Cc1ccc2nc(NC(=O)c3cccc(-c4cc5ccccc5oc4=O)c3)sc2c1	32	75*	59	23	-1
O=C(NCCO)c1ccc2nc(-c3ccco3)c(-c3ccco3)nc2c1	92*	-28	-4	-8	14
CCN=c1scc(C)n1/N=C/c1cc(Br)c(O)c(OC)c1	63*	-17	-32	-10	2
Cc1sc(NC(=O)CSc2nc(N)cc(N)n2)c(C#N)c1C	-10	-42	2	-18	·
CN(C)S(=O)(=O)c1cccc(-c2nn(-c3ccccc3)cc2/C=C2\SC(=S)NC2=O)c1	108*	88*	-4	-100	35
CCN1CCN(C(c2cc(OC)ccc2OC)c2nnnn2Cc2ccccc2)CC1 (stereo not drawn)	29	-19	79*	-12	2
COc1ccc(-c2ccc(C(c3c(C)[nH][nH]c3=O)c3c(C)[nH][nH]c3=O)o2)c([N+](=O)[O-])c1	25	-77	-12	42*	-1
COc1ccc(N2CCN(c3oc(-c4ccccc4OC)nc3C#N)CC2)cc1	16	-36	-11	54*	-6
C=C(C)C(=O)Nc1cccc(C2=NOC3(C2)C[C@H](C(N)=O)N(C(=O)c2ccccc2C(=O)c2ccccc2)C3)c1 (stereo partly drawn)	71*	-102	33	3	·
CN(C)S(=O)(=O)c1cccc(NC(=O)c2ccc(N3CCOCC3)c([N+](=O)[O-])c2)c1	12	-64	4	-8	-2
O=C(NC(=S)Nc1ccc2oc(-c3ccncc3)nc2c1)c1ccccc1F	12	24	73*	-81	-8
CN(C)CCCN(C(=O)c1ccc(N2C(=O)CCC2=O)cc1)c1nc2c(F)cccc2s1	38	8	12	3	-1
CC1=C(C(N)=O)S(=O)(=O)c2ccccc21	7	-125	0	-8	·
SMILES	Mcl1-Noxa inh	Mcl1 Bid PPI	14-3-3 Bad inh	NCF1 inh	Mcl-1 Bim block
CCN(c1ccc(NC(=O)COC(=O)c2cc3ccccc3oc2=O)cc1)C(C)C	86*	-25	10	5	-3
COC(=O)c1ccc(COC(=O)c2ccc(CS(=O)(=O)c3ccc(C)cc3)cc2)cc1	-1	81*	8	-2	0
CC(=O)NC(c1cccs1)c1cc([N+](=O)[O-])c2cccnc2c1O (stereo not drawn)	55*	25	8	-8	0
O=C(NC1CCCC1)c1ccc2nc(-c3ccco3)c(-c3ccco3)nc2c1	101*	29	-6	12	4
Cc1cccc(-c2c3c(=O)n(C)c(=O)n(C)c3cn2C2CCCCC2)c1	5	-80	-6	-19	-1
Cc1cccc(NC(=O)CSc2nnc(-c3ccco3)c(-c3ccco3)n2)c1C	95*	28	30	-10	2
CCOc1ccc(S(=O)(=O)Nc2ccc(O)c(Sc3ncn[nH]3)c2)cc1	9	-23	-12	-2	-1
CCN1CCc2c(sc(N)c2C#N)C1	44	-13	-1	-57	1
N#Cc1cc(-c2ccccc2)nc(Oc2ccccc2)n1	-1	83*	0	0	-5
O=C(CSc1nncs1)Nc1ccc(Cl)cn1	17	-5	1	-3	-5
N=c1c2c3c(sc2ncn1Nc1ccccc1)CCC3	-2	-10	2	7	·
COc1cc(/C=C2/SC(=S)N(CC3CCCO3)C2=O)ccc1O (stereo not drawn)	13	72*	-14	-200	-1
O=c1cnnc(N/N=C/C2CC=CCC2)[nH]1 (stereo not drawn)	2	-26	-4	-17	-4
CC1(C)C(=O)OC(C(=O)c2ccccc2)C2(CCCCC2)C1=O (stereo not drawn)	1	0	0	-3	-4
COc1ccc(CCNC(=O)C/C(C)=N/NC(=O)c2ccc(N)cc2)cc1OC	-8	-29	·	81*	4
COc1ccc(OC)c(Nc2ccc(Nc3cc(OC)ccc3OC)nn2)c1	54*	-34	-7	6	-7
COc1ccc(/C=C2\C(=O)NC(=S)N2C(=O)c2ccc(C)cc2)cc1	77*	56*	79*[fluorescence artefact?]	-142	-2
C=C(C(=O)c1ccccc1)C(C(=C)C(=O)c1ccccc1)c1ccc(OC)cc1	7	69*	9	-4	·
COc1ccc(OC)c(/C=N/NC(=O)c2cc(-c3ccc(C)o3)nc3ccccc23)c1	11	-32	-1	+	-4
Cc1[nH]ccc(=O)c1OCc1ccccc1	7	-17	4	59*	-8
COC(=O)c1c(NC(=S)Nc2ccc(C(=O)N3CCOCC3)cc2)sc2c1CCC2	5	-40	-13	-30	-2
Cc1ccc(NC(=O)CN2CCc3ccccc3C2)cc1F	27	98*	67	4	·
CC(C)(C)OC(=O)C1C(=O)CC(C)(O)C(C(=O)OC(C)(C)C)C1c1cccnc1 (stereo not drawn)	-3	-17	80*	-9	1
CC(=O)Nc1cc(NC(C)=O)cc(-c2nc3ccccc3[nH]2)c1	17	1	-10	25	-1
CCc1ccc(/C=C2\Oc3c(ccc(O)c3CN3CCN(CCO)CC3)C2=O)cc1	19	-20	5	-18	·
Cc1cc(C)n2nc(CC(=O)NCc3ccc(F)cc3)nc2n1	-11	0	5	-14	-4

Assay outcomes as filed in PubChem.
